SMILES strings stand for the structures. For some of these results: Entries with a potency or affinity are not part of this list.

Common to all, as to parameters: scale not given: direction of the effect not stated beside the values
Test [1] addresses Protein translocase subunit SecA (Escherichia coli (strain K12)) (UniProt P10408). The test is described as follows: Assay to Identify E. coli SecA ATPase Inhibitors. Format: functional. As to conditions: 30 µM.
Test [2] deals with T1, Ubiquitin-activating enzyme e1, putative (Leishmania donovani (strain BPK282A1)) (UniProt E9BSI1).
T1 sequence (whole entry): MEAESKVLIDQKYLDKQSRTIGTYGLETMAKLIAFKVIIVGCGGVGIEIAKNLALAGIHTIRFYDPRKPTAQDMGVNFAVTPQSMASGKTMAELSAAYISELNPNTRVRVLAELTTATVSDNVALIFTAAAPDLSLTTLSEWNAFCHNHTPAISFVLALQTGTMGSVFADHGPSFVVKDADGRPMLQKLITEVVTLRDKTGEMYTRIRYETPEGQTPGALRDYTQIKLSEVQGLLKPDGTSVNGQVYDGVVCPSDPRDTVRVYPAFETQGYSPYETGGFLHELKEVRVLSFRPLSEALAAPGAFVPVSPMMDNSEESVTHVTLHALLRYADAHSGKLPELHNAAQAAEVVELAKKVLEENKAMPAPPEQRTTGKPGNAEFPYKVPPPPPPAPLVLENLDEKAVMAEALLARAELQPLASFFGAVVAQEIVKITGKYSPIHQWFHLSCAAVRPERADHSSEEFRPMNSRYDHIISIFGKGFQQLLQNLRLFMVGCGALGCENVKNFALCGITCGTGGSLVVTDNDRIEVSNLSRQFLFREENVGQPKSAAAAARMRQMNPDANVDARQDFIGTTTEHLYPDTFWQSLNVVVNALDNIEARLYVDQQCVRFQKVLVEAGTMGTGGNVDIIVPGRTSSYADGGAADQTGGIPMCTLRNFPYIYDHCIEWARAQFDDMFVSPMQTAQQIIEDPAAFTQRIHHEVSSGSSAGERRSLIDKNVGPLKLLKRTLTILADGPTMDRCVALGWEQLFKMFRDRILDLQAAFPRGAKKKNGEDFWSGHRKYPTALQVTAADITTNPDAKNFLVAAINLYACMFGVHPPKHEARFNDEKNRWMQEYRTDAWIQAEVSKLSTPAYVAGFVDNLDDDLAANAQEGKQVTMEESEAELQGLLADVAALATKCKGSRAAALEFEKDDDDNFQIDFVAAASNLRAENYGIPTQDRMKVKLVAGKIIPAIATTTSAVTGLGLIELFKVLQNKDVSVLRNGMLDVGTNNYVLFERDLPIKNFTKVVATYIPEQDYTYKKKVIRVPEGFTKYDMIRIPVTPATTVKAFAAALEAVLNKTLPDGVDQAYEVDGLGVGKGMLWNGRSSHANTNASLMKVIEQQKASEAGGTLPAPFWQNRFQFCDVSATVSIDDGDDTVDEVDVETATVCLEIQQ
Nature of the test: Leishmania donovani Ubiquitin Activating Enzyme (LdE1). Format: functional. As to conditions: 30 µM.

Test [3] deals with AMP-activated protein kinase, AMPK (Homo sapiens) (UniProt P54646+O43741+P54619+Q9UGJ0+Q9Y478+Q13131+Q9UGI9). The test is described as follows: AMP-dependent Kinase enzyme assay. An in vitro enzyme assay that detects ADP turnover that is directly proportional to AMPK activity. This uses naive AMPK that is activated during the assay with MK-8722. Format: functional. As to conditions: 30 µM.

Test [4] has as its target Sialic acid-binding Ig-like lectin 9 (Homo sapiens) (UniProt Q9Y336). The test is described as follows: Hs-Siglec9 ALPHAscreen SOP 20170721. As to conditions: 10 µM. For orientation: Bead proximity is the source of the signal in Alpha formats.
The next test concerns Trypanosoma cruzi. The test is described as follows: Trypanosoma cruzi phosphomannomutase and mannose-1-phosphate guanylyltransferase assay. As to conditions: 10 µM. Format: functional.
For test [5], the target named is T2, Arginase-2, mitochondrial (Homo sapiens) (UniProt P78540).
T2 sequence (whole entry): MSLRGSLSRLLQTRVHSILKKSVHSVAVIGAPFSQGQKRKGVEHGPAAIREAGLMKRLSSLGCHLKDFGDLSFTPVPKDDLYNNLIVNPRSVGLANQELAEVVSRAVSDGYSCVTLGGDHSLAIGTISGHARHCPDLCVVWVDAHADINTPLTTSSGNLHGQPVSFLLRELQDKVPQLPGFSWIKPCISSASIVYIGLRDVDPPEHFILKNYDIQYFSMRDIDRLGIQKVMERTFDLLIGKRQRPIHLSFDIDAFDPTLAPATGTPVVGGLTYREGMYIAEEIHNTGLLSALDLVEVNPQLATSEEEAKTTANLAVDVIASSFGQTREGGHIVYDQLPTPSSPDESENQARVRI
The test is described as follows: in vitro enzyme assay to detect the production of urea directly proportional to the activity of Arginase II. Also: in the data most compounds retested in dose-response had high values. Format: functional. As to conditions: 33.3 µM.

In test [6] the target is T3, Proteasome subunit beta (Trypanosoma cruzi) (UniProt O96673).
T3 sequence (whole entry): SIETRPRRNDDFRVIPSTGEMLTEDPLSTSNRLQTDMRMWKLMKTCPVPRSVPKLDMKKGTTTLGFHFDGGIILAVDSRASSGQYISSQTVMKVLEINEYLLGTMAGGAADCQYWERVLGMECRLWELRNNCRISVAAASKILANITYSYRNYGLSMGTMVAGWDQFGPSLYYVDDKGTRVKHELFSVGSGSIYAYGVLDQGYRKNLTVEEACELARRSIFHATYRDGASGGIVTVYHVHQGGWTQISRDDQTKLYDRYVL
Nature of the test: Trypanosoma cruzi proteasome chymotrypsin-like activity (TcProtChymo) assay. Also: in the data most compounds retested in dose-response had high values. As to conditions: 9.37 µM. Format: functional.

The species entered for another test is Homo sapiens. The test is described as follows: To identify inhibition of the IFN signalling (Jak-Stat) pathway via expression of an eGFP reporter gene under the control of an IFN-stimulated response element (ISRE) containing MxA promoter. Format: functional. As to conditions: 30 µM. (In a reporter assay the amount or activity of a reporter protein is the signal.)

Test [7] deals with T4, Tyrosyl-tRNA synthetase, putative (Trypanosoma cruzi (strain CL Brener)) (UniProt Q4DSP6).
T4 sequence (whole entry): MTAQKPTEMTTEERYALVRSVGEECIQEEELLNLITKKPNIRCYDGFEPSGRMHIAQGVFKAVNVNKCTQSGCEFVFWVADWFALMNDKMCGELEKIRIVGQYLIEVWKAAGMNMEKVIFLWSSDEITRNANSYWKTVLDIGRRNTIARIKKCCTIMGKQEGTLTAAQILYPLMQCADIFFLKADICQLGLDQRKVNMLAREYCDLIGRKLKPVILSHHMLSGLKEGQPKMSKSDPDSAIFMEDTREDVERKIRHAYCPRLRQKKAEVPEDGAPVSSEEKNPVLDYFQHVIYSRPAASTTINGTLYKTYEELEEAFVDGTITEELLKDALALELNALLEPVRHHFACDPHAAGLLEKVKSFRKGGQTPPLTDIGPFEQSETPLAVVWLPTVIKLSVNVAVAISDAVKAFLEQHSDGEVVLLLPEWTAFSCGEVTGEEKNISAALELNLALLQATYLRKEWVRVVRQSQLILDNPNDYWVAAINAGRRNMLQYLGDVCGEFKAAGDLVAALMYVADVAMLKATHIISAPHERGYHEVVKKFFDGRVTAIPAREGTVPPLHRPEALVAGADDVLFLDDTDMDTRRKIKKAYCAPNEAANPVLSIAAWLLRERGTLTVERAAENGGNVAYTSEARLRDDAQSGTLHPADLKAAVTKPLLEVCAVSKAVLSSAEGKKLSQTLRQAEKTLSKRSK
Nature of the test: Trypanosoma cruzi tyrosyl tRNA synthetase (TcYRS) _High Tyrosine SOP. Also: in the data most compounds retested in dose-response had high values. Format: functional. As to conditions: 30 µM.

In test [8] the target is T4, Tyrosyl-tRNA synthetase, putative (Trypanosoma cruzi (strain CL Brener)). The test is described as follows: Trypanosoma cruzi tyrosyl tRNA synthetase (TcYRS) SOP. Format: functional. As to conditions: 30 µM.
Test [9] concerns the target Chromo domain-containing protein 1 (Saccharomyces cerevisiae (strain ATCC 204508 / S288c) (Baker's yeast)) (UniProt P32657). Nature of the test: ScCHD-1 Enzyme Inhibition Assay. Also: in the data most compounds retested in dose-response had high values. Format: functional. As to conditions: 30 µM.

Sequence of Chromo domain-containing protein 1 (Saccharomyces cerevisiae (strain ATCC 204508 / S288c) (Baker's yeast)) (P32657 whole entry, the tested form may be a part): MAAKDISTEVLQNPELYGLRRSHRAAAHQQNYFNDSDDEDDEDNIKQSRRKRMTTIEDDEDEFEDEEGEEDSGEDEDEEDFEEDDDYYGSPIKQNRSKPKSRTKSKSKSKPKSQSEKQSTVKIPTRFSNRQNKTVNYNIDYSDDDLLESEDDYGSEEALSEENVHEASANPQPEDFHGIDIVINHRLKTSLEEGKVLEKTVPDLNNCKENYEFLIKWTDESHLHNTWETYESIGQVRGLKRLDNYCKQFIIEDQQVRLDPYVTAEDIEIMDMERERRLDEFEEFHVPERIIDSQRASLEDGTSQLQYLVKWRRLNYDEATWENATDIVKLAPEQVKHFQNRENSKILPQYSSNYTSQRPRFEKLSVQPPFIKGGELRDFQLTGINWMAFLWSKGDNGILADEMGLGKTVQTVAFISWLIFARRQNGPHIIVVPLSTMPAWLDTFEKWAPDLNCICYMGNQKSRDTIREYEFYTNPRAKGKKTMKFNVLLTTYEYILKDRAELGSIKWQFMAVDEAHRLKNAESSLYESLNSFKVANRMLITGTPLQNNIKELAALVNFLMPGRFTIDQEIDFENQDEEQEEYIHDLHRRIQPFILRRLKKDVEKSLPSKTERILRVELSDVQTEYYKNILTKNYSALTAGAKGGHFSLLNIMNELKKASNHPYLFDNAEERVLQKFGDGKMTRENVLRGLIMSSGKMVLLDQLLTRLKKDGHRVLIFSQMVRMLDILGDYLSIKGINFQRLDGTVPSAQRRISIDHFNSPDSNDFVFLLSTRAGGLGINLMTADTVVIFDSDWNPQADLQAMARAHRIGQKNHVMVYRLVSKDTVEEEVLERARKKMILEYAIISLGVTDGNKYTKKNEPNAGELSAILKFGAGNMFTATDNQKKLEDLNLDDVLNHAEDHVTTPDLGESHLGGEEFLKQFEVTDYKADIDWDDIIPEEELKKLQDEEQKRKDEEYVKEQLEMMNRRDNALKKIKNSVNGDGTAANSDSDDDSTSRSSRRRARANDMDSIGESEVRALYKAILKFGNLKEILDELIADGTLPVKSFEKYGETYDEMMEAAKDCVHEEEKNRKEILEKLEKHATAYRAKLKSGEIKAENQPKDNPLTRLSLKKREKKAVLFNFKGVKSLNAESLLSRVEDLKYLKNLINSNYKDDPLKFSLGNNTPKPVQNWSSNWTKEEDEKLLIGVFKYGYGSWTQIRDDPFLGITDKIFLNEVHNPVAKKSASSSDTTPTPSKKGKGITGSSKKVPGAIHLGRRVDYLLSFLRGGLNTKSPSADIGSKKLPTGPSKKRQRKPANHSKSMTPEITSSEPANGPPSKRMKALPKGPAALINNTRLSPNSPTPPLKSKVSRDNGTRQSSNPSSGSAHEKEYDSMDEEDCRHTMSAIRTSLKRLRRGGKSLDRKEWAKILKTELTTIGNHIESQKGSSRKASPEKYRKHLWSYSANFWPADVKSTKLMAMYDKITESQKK
Sequence of Sialic acid-binding Ig-like lectin 9 (Homo sapiens) (Q9Y336 whole entry): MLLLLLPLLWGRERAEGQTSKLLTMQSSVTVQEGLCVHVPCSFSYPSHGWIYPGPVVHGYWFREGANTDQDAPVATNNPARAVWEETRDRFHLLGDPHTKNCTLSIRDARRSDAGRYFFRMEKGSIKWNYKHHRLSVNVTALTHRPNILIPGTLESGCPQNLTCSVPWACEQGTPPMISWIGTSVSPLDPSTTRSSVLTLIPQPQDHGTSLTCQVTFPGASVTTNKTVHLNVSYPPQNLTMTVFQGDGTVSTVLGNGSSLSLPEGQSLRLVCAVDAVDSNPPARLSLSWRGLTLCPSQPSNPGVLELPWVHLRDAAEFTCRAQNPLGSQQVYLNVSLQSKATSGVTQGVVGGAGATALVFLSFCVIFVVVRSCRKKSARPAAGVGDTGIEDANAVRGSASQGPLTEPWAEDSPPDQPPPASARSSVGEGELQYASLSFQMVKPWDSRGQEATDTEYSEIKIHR
Sequence of Protein translocase subunit SecA (Escherichia coli (strain K12)) (P10408 whole entry): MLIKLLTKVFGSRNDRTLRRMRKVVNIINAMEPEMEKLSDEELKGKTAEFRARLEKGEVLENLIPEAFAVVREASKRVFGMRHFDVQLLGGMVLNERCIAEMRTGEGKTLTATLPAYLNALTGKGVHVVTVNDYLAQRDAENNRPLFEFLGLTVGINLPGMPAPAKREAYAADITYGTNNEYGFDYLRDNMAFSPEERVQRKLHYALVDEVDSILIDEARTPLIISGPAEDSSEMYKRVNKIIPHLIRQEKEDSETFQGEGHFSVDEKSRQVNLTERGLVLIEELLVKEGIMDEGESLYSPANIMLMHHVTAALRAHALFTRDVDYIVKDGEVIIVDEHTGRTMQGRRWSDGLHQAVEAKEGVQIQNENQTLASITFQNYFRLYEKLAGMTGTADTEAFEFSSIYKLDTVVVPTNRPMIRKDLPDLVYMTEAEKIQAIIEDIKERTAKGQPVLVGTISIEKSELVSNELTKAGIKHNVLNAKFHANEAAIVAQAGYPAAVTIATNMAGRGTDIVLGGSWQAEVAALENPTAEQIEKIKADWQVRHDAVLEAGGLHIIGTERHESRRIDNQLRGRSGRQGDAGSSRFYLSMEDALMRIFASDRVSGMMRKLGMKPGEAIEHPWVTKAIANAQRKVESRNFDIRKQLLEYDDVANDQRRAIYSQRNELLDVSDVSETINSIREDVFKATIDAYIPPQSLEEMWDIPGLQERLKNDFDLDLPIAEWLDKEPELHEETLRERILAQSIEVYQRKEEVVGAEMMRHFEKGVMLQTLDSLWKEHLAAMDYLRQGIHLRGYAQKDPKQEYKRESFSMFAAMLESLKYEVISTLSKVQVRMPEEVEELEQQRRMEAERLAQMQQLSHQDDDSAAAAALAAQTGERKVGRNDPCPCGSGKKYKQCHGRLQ

As for `CCc1nc(C2CCCN2Cc2nc(C3CC3)no2)no1` (stereo unspecified), the Percent Effect in test [1] is -0.343%; in test [2], 2.6%; in test [3] it was -1.94%; in test [4], 16.2%; in the test on Trypanosoma cruzi it was 2.65%; in test [5] it was -12.4%. Also, the Percent Effect was 9.15% in test [6]; -6.21% in the test filed under Homo sapiens; 0% in test [7]; 1.24% in test [8]; -6.42% in [9].

For `CCn1cc(CN2CCCN(C(=O)CCc3ccncc3)CC2)cn1`, the Percent Effect in test [1] is -3.49%; in test [2], 26%; in [3], -14.6%; in [4] it was 4.57%; in the test with Trypanosoma cruzi it was 1.87%; in test [5], -0.712%. Also, the Percent Effect in test [6] is 5.91%; in the test filed under Homo sapiens it was 23.6%; in [7] it was 8.74%; in [8], 14.6%; in test [9], -7.66%.

Turning to `CN(Cc1nnc(C2CC2)n1C)C1CCN(CCc2cccs2)C1` (stereo unspecified), the Percent Effect was -0.668% in [1]; 5.48% in test [2]; -3.64% in test [3]; 3.02% in test [4]; 8.33% with Trypanosoma cruzi; 0% in test [5]. For the same compound, the Percent Effect was 15.5% in [6]; -8.16% in the test filed under Homo sapiens; 2.08% in [7]; 6.17% in test [8]; -3.22% in test [9].

For the compound `O=C(CCNC(=O)c1ccccc1)Nc1ccncc1`, the Percent Effect in test [1] is 1.26%; in [2], 10.5%; in [3], 6.49%; in test [4] it was -0.508%; in the test with Trypanosoma cruzi, -4.58%; in test [5], -8.28%. Further, the Percent Effect in [6] was 13.5%; in the test filed under Homo sapiens it was 3.87%; in [7], 2.13%; in [8], 10.4%; in test [9], -2.65%.

For `CCc1nc(C2CCCN(C(=O)c3cccc4cn[nH]c34)C2)no1` (stereo unspecified), the Percent Effect in [1] is -7.64%; in [2], 5.41%; in [3] it was 1.19%; in [4] it was 7.35%; with Trypanosoma cruzi, -6.41%; in [5], -2.77%. Moreover, the Percent Effect in test [6] was determined as 6.64%; in the test listed under Homo sapiens, 19.4%; in [7] it was 2.97%; in test [8] it was 1.22%; in [9], 3.58%.

Consider `CCS(=O)(=O)c1ccccc1N1CCC(NC(=O)NC2CCCC2)CC1`, for which the Percent Effect was -5.55% in test [1]; 10.8% in test [2]; 5.69% in test [3]; 8.77% in test [4]; 0.279% with Trypanosoma cruzi; -3.14% in test [5]. The Percent Effect in test [6] is -1.62%; in the test listed under Homo sapiens, 16%; in test [7] it was 6.93%; in [8] it was 13.4%; in [9], -1.94%.

As for `NC(=O)Nc1cccc(Oc2ccccn2)c1`, the Percent Effect was -0.17% in test [1]; 0% in test [2]; 11.3% in [3]; -0.357% in test [4]; -3.99% in the test on Trypanosoma cruzi; -7.1% in [5]. Moreover, the Percent Effect in test [6] was 8.53%; in the test filed under Homo sapiens, 0.913%; in [7], 3.19%; in test [8], 2.6%; in [9] it was -0.275%.

With `CCOc1cccc(C(C)NCc2ccc(OC)c(OC)c2OC)c1` (stereo unspecified), the Percent Effect in test [1] was -3%; in test [2], 16%; in test [3], -4.66%; in test [4], 15.5%; with Trypanosoma cruzi it was 8.08%; in test [5] it was 4.69%. Moreover, the Percent Effect in test [6] was 11.2%; in the test listed under Homo sapiens, 43.6%; in test [7] it was 7.1%; in test [8] it was 21%; in test [9], -6.92%.

For the compound `Cc1noc([C@H]2C[C@@H]3CCN(C(=O)C4CCOCC4)C[C@H]3O2)n1`, the Percent Effect in [1] was -3.88%; in [2], 0%; in test [3], 7.28%; in test [4], 1.95%; in the test with Trypanosoma cruzi, -3.81%; in [5] it was 8.6%. Moreover, the Percent Effect is 17% in test [6]; -2.45% in the test filed under Homo sapiens; 1.08% in [7]; 5.13% in test [8]; 3.17% in test [9].

Take `Cc1cc(C)c(CNC(=O)N(C)Cc2sccc2C)c(=O)[nH]1`: the Percent Effect was -4.14% in [1]; 18.4% in test [2]; -5.42% in test [3]; -3.09% in test [4]; -3.46% in the test on Trypanosoma cruzi; -2.88% in test [5]. Further, the Percent Effect in test [6] was 2.62%; in the test filed under Homo sapiens, 9.33%; in [7] it was 4.43%; in test [8] it was 11.1%; in [9], -4.59%.

As for `COCC1CN(C(=O)c2cccn2C)Cc2ncnn2C1` (stereo unspecified), the Percent Effect was -5.41% in test [1]; 5.2% in [2]; 0.668% in [3]; 11.3% in test [4]; 9.34% in the test on Trypanosoma cruzi; 4.14% in [5]. For the same compound, the Percent Effect in [6] was 8.32%; in the test listed under Homo sapiens, 9.25%; in [7], -2.15%; in test [8], 11.1%; in test [9], 3.71%.
